Assay [1] can be described thus: qHTS assay for small molecule agonists of the p53 signaling pathway (AID 651631; calls by dose curve; further: nearly all actives have a fitted effect of over 15% in size). In outline: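 Beta-lactamase reporter activity under p53 response elements was quantified in HCT-116 cells by FRET fluorescence, following 16 h incubation with test compounds at 37 °C and 2 h substrate development at room temperature.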
Assay [2] is described as follows: qHTS assay for small molecules that induce genotoxicity in human embryonic kidney cells expressing luciferase-tagged ATAD5 (AID 651632). Further: nearly all actives have a fitted effect of over 15% in size. Further: potency means the concentration at half of the fitted maximal effect. In outline: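 Reporter cells (HEK293T) express luciferase-tagged ATAD5, a protein that accumulates after DNA damage. Treat 16 hr at 37C/5% CO2, add Amplite, wait 30 min at RT, and read luminescence.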
Assay [3] is described as follows: qHTS assay for small molecule agonists of the p53 signaling pathway - cell viability (AID 651633; calls by dose curve;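 further: p53RE-bla HCT reporter cells with a stable beta-lactamase p53 reporter; series mostly up to about 83 µM; nearly all actives have a fitted effect of over 30% in size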). In outline: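 p53RE-bla cells were treated with compound for 16 hours at 37 C. Cytotoxicity was then measured as CellTiter-Glo luminescence after 30 min at room temperature.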
For orientation: qHTS replaces the single test concentration by a dilution series.

A short description of assay [4]: qHTS assay for small molecule disruptors of the mitochondrial membrane potential - cell viability (AID 720634; calls by dose curve;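 further: human HepG2 liver cancer cells; series mostly up to about 83 µM; nearly all actives have a fitted effect of over 20% in size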). In outline: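 Measuring cytotoxicity alongside mitochondrial potential, the screen quantified ATP by luminescence in HepG2 cells after 1 hr compound incubation and a 30 min room-temperature CellTiter-Glo step.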
Assay [5] is described as follows: qHTS assay to test for compound auto fluorescence at 590 nm (red) in HepG2 cells (AID 720674). Summed up: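 Fluorescence at 590 nm emission following 540 nm excitation was recorded from HepG2 wells one hour after compound transfer, with DMSO-only wells as vehicle and Rose Bengal sodium equivalency as the scale.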
Assay [6] in a line: qHTS assay to test for compound auto fluorescence at 535 nm (green) in HepG2 cells (AID 720675).
Assay [7] in a line: qHTS assay to test for compound auto fluorescence at 460 nm (blue) in HEK293 cells (AID 720678). Summed up:
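Triamterene serves as the blue fluorophore standard. Compound signal at 405/460 nm is read in HEK293 wells (2,000 cells, 10% dialyzed FBS) after overnight treatment at 37C.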

Assay [8] is described as follows: qHTS assay to test for compound auto fluorescence at 590 nm (red) in HEK293 cells (AID 720679). Summed up:
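We plated HEK293 cells in 10% dialyzed FBS medium, let them adhere for 4-5 hr, then added 23 nL compound. Overnight at 37C and 5% CO2 preceded fluorescence measurement at 540/590nm.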

Assay [9] is described as follows: qHTS assay for small molecules that induce genotoxicity in human embryonic kidney cells expressing luciferase-tagged ATAD5 - cell viability (AID 651634; calls by dose curve; further: nearly all actives have a fitted effect of over 25% in size). In outline: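 Seeding of 2,000 HEK293T ATAD5-luciferase cells per well preceded pin-tool compound transfer. Plates sat 15.5 hr at 37C under 5% CO2, then fluorescence was read after 30 min with CellTiter-Fluor.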

The nature of assay [10]: qHTS assay for small molecule disruptors of the mitochondrial membrane potential (AID 720635). Further: potency means the concentration at half of the fitted maximal effect. Summed up: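 HepG2 cells exposed to compound 1 hr at 37C, then Mito-MPS dye 30 min. Ratio read of aggregate (540/590 nm) versus monomer (490/535 nm) fluorescence.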

Unmarked numbers belong to inactive results. Inconclusive results are not listed. The source made the active and inactive calls. Unless noted, the call rests on the fitted dose curve; in most records, active means well fitted curve in the direction sought with a large enough effect in the repeat runs; inconclusive means weak or mixed curves; inactive means no such curve, though single readings can be large; an effect the other way counts as inactive or inconclusive.
On the % scale 0 is the no-effect control and ±100 the full control effect.

Regarding `CN(C)N=Nc1ccccc1`, the Potency result in assay [1], in assay [2], in assay [3], in assay [4] and in assay [7] was “inactive” throughout. For the same compound, the compound was called inactive in assay [5], in assay [6] and in [8].

Take `O=[N+]([O-])c1ccc(CCO)cc1`: the Potency result in assay [1], in [2], in assay [3], in [9], in assay [4] and in [7] was “inactive” in each case. In assay [8], the result was inactive.

Regarding `NC1CCN(c2cccc(Cl)n2)CC1`, the Potency result in [1], in [2], in [9], in assay [4], in [10] and in [7] was “inactive” in each case. In addition, the result in [5], in assay [6] and in assay [8] was inactive.

Consider `Oc1ccc2c(c1)OC[C@@H](N1CCC(O)(c3ccc(F)cc3)CC1)[C@H]2O`, for which the Potency entry in [1], in assay [3], in [9] and in assay [7] was “inactive” each time. The Potency was 7.5 µM (active) in assay [2] and 33.5 µM (active) in assay [10]. Further, the compound was called inactive in [5] and in assay [8].

With `c1ccc(CCCc2ccccn2)cc1`, the Potency result in [2], in assay [3], in [9], in assay [4] and in [7] was “inactive” throughout. For the same compound, the outcome in assay [6] and in assay [8] was inactive.

With `C#CC(O)C(CC)CCCC` (stereo not given), the Potency result in assay [2], in assay [3], in assay [9], in assay [4] and in assay [7] was “inactive” each time. Moreover, the compound was called inactive in assay [6].

As for `NC(N)=NS(=O)(=O)c1ccc(N)cc1`, the Potency result in assay [2], in assay [3], in [9], in assay [4] and in assay [10] was “inactive” each time. Besides, the fluorescence, % of fluorescein control in [6] is 0.0157% [at 18.6 µM]. Further, in [7], the fluorescence, % of triamterene was 0.195% [at 18.6 µM].

With `C1=C\CC/C=C\CC/C=C\CC/1`, the Potency result in assay [2], in [3], in assay [9] and in assay [7] was “inactive” throughout. Also, the compound was called inactive in [5], in assay [6] and in assay [8].

In the case of `CCCCCCCCN(C)CCCCCCCC`, the Potency result in assay [2], in [3], in assay [9], in assay [4] and in assay [7] was “inactive” in each case. For the same compound, the outcome in [6] and in assay [8] was inactive.

For the compound `C/C=C1\C(=O)C[C@H]2[C@@H]3CCC4=CC(=O)CC[C@]4(C)[C@H]3CC[C@]12C`, the Potency result in assay [2], in [3], in assay [9], in [4] and in [7] was “inactive” throughout. For the same compound, the compound was classed as inactive in [5], in [6] and in [8].

Consider `COc1cc(C)cc(O)c1`, for which the Potency result in [2], in [3], in assay [9], in [4], in assay [10] and in assay [7] was “inactive” in each case. Further, the compound was classed as inactive in [5], in [6] and in assay [8].

As for `CCN(CC)C(=O)c1ccc(O)c(OC)c1`, the Potency result in assay [2], in [3], in assay [9], in assay [4], in [10] and in assay [7] was “inactive” throughout. The outcome in assay [5], in assay [6] and in assay [8] was inactive.

Take `NCC[C@H](O)C(=O)N[C@@H]1C[C@H](N)[C@@H](O[C@H]2O[C@H](CN)[C@@H](O)[C@H](O)[C@H]2O)[C@H](O)[C@H]1O[C@H]1O[C@H](CO)[C@@H](O)[C@H](N)[C@H]1O`: the Potency entry in [2], in [3], in assay [9], in [4], in assay [10] and in assay [7] was “inactive” throughout. Besides, the outcome in [5], in assay [6] and in [8] was inactive.

In the case of `CC(C)=CC(=O)O`, the Potency result in assay [2], in assay [3], in assay [9], in assay [4], in assay [10] and in assay [7] was “inactive” in each case. Also, the outcome in assay [5], in assay [6] and in assay [8] was inactive.

For `Cc1ccccc1Br`, the Potency result in assay [2], in assay [3], in assay [9], in assay [4] and in assay [7] was “inactive” each time. Further, the compound was called inactive in assay [5] and in [8].

`COc1ccc(COC=O)cc1`: the Potency result in assay [2], in assay [3], in assay [9], in assay [4], in assay [10] and in assay [7] was “inactive” each time. Further, the compound was classed as inactive in assay [5], in assay [6] and in [8].

In the case of `CC1CCN(CCCC(=O)c2ccc(F)cc2)CC1`, the Potency entry in assay [2], in assay [3], in assay [9], in assay [4], in assay [10] and in assay [7] was “inactive” in each case. For the same compound, the compound was classed as inactive in assay [5], in [6] and in [8].
